Structures are written as SMILES. The panel holds about 83,000 compounds, 20% with a hit somewhere; the sample as a whole holds those more often.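 How to read the values: 0–100, growth inhibition (40 = 60% inhibited); 0, no net growth; -100 to 0, cell death (-40 = 40% of starting cells died; -100 = all dead).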 Values without a mark were called inactive. Activity calls are given as the source filed them. The calls were made as follows: active = growth percent below 10; inactive = the rest.

The subject of the first assay is UACC-257 melanoma. Put plainly: NCI-60 one-dose screen, 48 h (100 = growth as untreated, 0 = no growth, -100 = all killed). The note with it: 10 µM unless noted.
For the compound `COc1c(Cl)c2c(c(OC)c1OC)-c1ccc(SC)c(=O)cc1[C@@H](NC(=O)OCC(F)(F)F)CC2`, the growth is 70.5%.

Consider `O=C(Cn1c[n+](CC(=O)c2ccc(-c3ccccc3)cc2)c2ccccc21)Nc1cccc2cccnc12`, for which the growth was 10.1%.

In the case of `CC(=O)CCC(=O)OCc1cc(=O)c(O)co1`, the growth was 99.7%.

With `COc1ccccc1NC(=O)C1CC(c2ccc(F)cc2)=NO1` (stereo not given), the growth was 107%.

With `COc1cccc(-c2nc3occn3c2-c2ccnc(NCCNS(=O)(=O)c3cccc4ccccc34)n2)c1`, the growth was 104%.

Turning to `N#C/C(=C\c1ccc([N+](=O)[O-])s1)c1nc2cc(Cl)ccc2s1`, the growth is 55.6%.

With `CNC(=O)c1cccc(Cn2nc(C)c(NC(=O)c3ccc(COc4ccc(C(F)(F)F)cc4C)cc3)c2C)n1`, the growth is 20.7%.

On to `N#Cc1c(NCc2ccccc2I)sc2c1CCCCC2`, for which the growth was 93.7%.

For the compound `CCCCCN1C=C/C(=C\C(=O)n2ccc3ccccc32)c2ccccc21`, the growth is 97.9%.

For the compound `COc1ccc(C(=O)c2cc(C)c(OC)c(C)c2)c(OC)c1OC(=O)C(Cl)Cl`, the growth was 48.1%.

Take `NC(=NCc1ccccc1)C(N=Nc1ccccc1)C(=O)NCc1ccccc1` (stereo not given): the growth is 95.4%.

On to `N#CC1C(C#N)C2c3ccccc3C=CN2C1C(=O)c1ccc(Br)cc1` (stereo not given), for which the growth is 103%.

As for `O=S(=O)(NCCNc1nccc(-c2c(-c3cccc(O)c3)nc3occn23)n1)c1cccc(F)c1`, the growth was 39.7%.

Take `COc1cc2oc(-c3cccc(C(=O)Nc4ccc5c(c4)OCO5)c3)cc(=O)c2c(O)c1OC`: the growth is 78.2%.

On to `COc1cc(/C=C/c2cc(O)c(C(C)=O)c(O)c2)cc2c1O[C@]1(C)CC[C@@H](O)C(C)(C)[C@H]1C2`, for which the growth is 76.4%.

Turning to `Cc1cnc(C(=O)Nc2nc3ccc(S(=O)(=O)Nc4ccc(C(C)(C)C)cc4)cc3[nH]2)cn1`, the growth was 59.1%.

Regarding `O=S(=O)(Nc1ccc(-n2cnc3cc(-c4ccc(O)cc4)ccc32)cc1)c1ccccc1`, the growth was 106%.

Regarding `Nc1n[nH]c2cccc(C#Cc3cccc(C(=O)Nc4cc(CN5CCOCC5)cc(C(F)(F)F)c4)c3)c12`, the growth is 33%.

Consider `COc1ccc(C(=O)c2cc(C)c(OC)c(C)c2)c(OC)c1N(C(=O)CCl)C(=O)CCl`, for which the growth was 46.2%.

In the case of `O=S(=O)(NCCNc1nccc(-c2c(-c3cccc(O)c3)nc3occn23)n1)c1ccccc1`, the growth is 17.7%.

Regarding `CC(C)(C)c1ccc(NS(=O)(=O)c2ccc3nc(NC(=O)c4cnccn4)[nH]c3c2)cc1`, the growth is 46.7%.

Turning to `C#CCNC(=O)c1cccc2c1cc(C)n2-c1nc2c(c(NCc3ccccc3)n1)CCCC2`, the growth is -30.5% (active).

Consider `NC1=NN=C(N)C1=Cc1cc2ccccc2n2nnnc12`, for which the growth was 98.3%.

Another assay relates to M14 melanoma. The description is as above. The settings on record: 10 µM unless noted.
Consider `COc1cccc2c1c1nc3cc(C)c(C)cc3nc1n2CCN(C)C`, for which the growth is 22.2%.

Consider `COc1cc(NC(C)CCCNC(=O)CCC(=O)NCCCNCCCCCCCCCCNCCCNC(=O)CCC(=O)NCCCC(C)Nc2cc(OC)cc3cccnc23)c2ncccc2c1` (stereo not given), for which the growth was 87% [8 µM].

In the case of `COc1cc(/C=C\C(=O)O)ccc1OCc1ccccc1`, the growth is 109%.

In the case of `CCc1c(Cl)nc(N)nc1Nc1ccc(C)c(C)c1`, the growth is 104%.

Take `COc1cc2nc(-c3ccc(C(F)(F)F)cc3)cc(OCCCN3CCOCC3)c2cc1OC`: the growth was -56% (active).

On to `CCN(CC)c1ccc(/C=N/NC(=O)CSc2nc3ccccc3c(=O)n2Cc2ccc(S(N)(=O)=O)cc2)c(O)c1`, for which the growth was 4.26% (active).

With `O=C(c1nnc(Nc2ccccc2Br)o1)c1c[nH]c2ccccc12`, the growth was 92.5%.

With `NNC(=O)c1ccc(-n2nc(-c3ccccc3)c3ccccc32)cc1`, the growth was 77%.

Consider `Cc1cnc(C(=O)Nc2nc3ccc(S(=O)(=O)Nc4ccc(C5(C(F)(F)F)CC5)cc4)cc3[nH]2)cn1`, for which the growth was 6.68% (active).

For the compound `CCCCCCCCOc1ccc(/C=N/Nc2cc(C)nc3ccc(Br)cc23)cc1`, the growth is 53.6%.

With `Cc1ccc(NC(=O)c2cc(-c3nc4ccccc4s3)c(=O)n(NS(=O)(=O)c3ccc(Cl)cc3)c2N)cc1`, the growth is 99.4%.

Turning to `N/C(=N\C(N)=N\c1nc2ccccc2s1)c1cnccn1`, the growth is 23.2%.

On to `CCN(CC)CCCC(C)Nc1cc(O)cc2cccnc12` (stereo not given), for which the growth was 113%.

With `COc1ccccc1NS(=O)(=O)c1cccc(C(=O)Nc2ccc(Br)cc2)c1`, the growth is 38.9%.

Consider `COc1c(Cl)c2c(c(OC)c1OC)-c1ccc(SC)c(=O)cc1[C@@H](NC(=O)OCC(F)(F)F)CC2`, for which the growth is 0.43% (active).

For `O=C(Cn1c[n+](CC(=O)c2ccc(-c3ccccc3)cc2)c2ccccc21)Nc1cccc2cccnc12`, the growth was 28.1%.

For the compound `CC(=O)CCC(=O)OCc1cc(=O)c(O)co1`, the growth was 99.4%.

Turning to `COc1ccccc1NC(=O)C1CC(c2ccc(F)cc2)=NO1` (stereo not given), the growth was 104%.

Turning to `COc1cccc(-c2nc3occn3c2-c2ccnc(NCCNS(=O)(=O)c3cccc4ccccc34)n2)c1`, the growth was 117%.

For `N#C/C(=C\c1ccc([N+](=O)[O-])s1)c1nc2cc(Cl)ccc2s1`, the growth was -78.1% (active).

In the case of `CNC(=O)c1cccc(Cn2nc(C)c(NC(=O)c3ccc(COc4ccc(C(F)(F)F)cc4C)cc3)c2C)n1`, the growth is 53.7%.

Turning to `N#Cc1c(NCc2ccccc2I)sc2c1CCCCC2`, the growth was 97.3%.

As to `CCCCCN1C=C/C(=C\C(=O)n2ccc3ccccc32)c2ccccc21`, the growth is 92%.

On to `COc1ccc(C(=O)c2cc(C)c(OC)c(C)c2)c(OC)c1OC(=O)C(Cl)Cl`, for which the growth was -9.89% (active).

As for `NC(=NCc1ccccc1)C(N=Nc1ccccc1)C(=O)NCc1ccccc1` (stereo not given), the growth is 82.9%.

As for `N#CC1C(C#N)C2c3ccccc3C=CN2C1C(=O)c1ccc(Br)cc1` (stereo not given), the growth was 104%.

Turning to `O=S(=O)(NCCNc1nccc(-c2c(-c3cccc(O)c3)nc3occn23)n1)c1cccc(F)c1`, the growth was 35.9%.

For the compound `COc1cc2oc(-c3cccc(C(=O)Nc4ccc5c(c4)OCO5)c3)cc(=O)c2c(O)c1OC`, the growth is 89.7%.

Take `COc1cc(/C=C/c2cc(O)c(C(C)=O)c(O)c2)cc2c1O[C@]1(C)CC[C@@H](O)C(C)(C)[C@H]1C2`: the growth is 51.5%.

Regarding `Cc1cnc(C(=O)Nc2nc3ccc(S(=O)(=O)Nc4ccc(C(C)(C)C)cc4)cc3[nH]2)cn1`, the growth is 1.89% (active).

`O=S(=O)(Nc1ccc(-n2cnc3cc(-c4ccc(O)cc4)ccc32)cc1)c1ccccc1`: the growth is 85.1%.

With `Nc1n[nH]c2cccc(C#Cc3cccc(C(=O)Nc4cc(CN5CCOCC5)cc(C(F)(F)F)c4)c3)c12`, the growth is 6.89% (active).

`COc1ccc(C(=O)c2cc(C)c(OC)c(C)c2)c(OC)c1N(C(=O)CCl)C(=O)CCl`: the growth is -20.7% (active).

For the compound `O=S(=O)(NCCNc1nccc(-c2c(-c3cccc(O)c3)nc3occn23)n1)c1ccccc1`, the growth was 29.4%.

As to `CC(C)(C)c1ccc(NS(=O)(=O)c2ccc3nc(NC(=O)c4cnccn4)[nH]c3c2)cc1`, the growth was 35.1%.

Consider `C#CCNC(=O)c1cccc2c1cc(C)n2-c1nc2c(c(NCc3ccccc3)n1)CCCC2`, for which the growth is -39.2% (active).

In the case of `NC1=NN=C(N)C1=Cc1cc2ccccc2n2nnnc12`, the growth was 111%.

The record behind these values is PubChem BioAssay (NCI).
